Most compounds without a hit are left out; they make up all but 1.8% or so of the library.
GLP1R cytotox: cytotoxicity in counter-screen for GLP-1R inverse agonists; HEK293 cAMP-luciferase reporter cells, luminescence, 24 h; Potency, µM (doses to about 38.3 µM), inactives show top-dose activity change, negative = inhibition, usual class: inhibitors; 0.13% of 410,000 active;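 note: loss of luciferase light is scored as toxicity; % is set by controls: 0 for no effect and ±100 for the full control effect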
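Luminescence readout: signal drop marks cytotoxicity. Plated cells grew 12 h at 37 °C, 5% CO2, received 23 nL compound for 24 h, then got luciferase reagent, read after 12 min at RT.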
GCN5L2 inh: GCN5L2 (KAT2A) acetyltransferase inhibition; Q92830; GCN5L2 HAT assay, ThioGlo1 CoA-SH fluorescence; Potency, µM (top dose mostly 58.9 µM), without a hit: at the top dose activity change, negative = inhibition, usual class: inhibitors; 0.21% of 390,000 active; AID 504327; note: % is set by controls: 0 for no effect and ±100 for the full control effect
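Preincubate 20nM GCN5L2 with compound 15 min, RT → add 50uM ThioGlo1 + 75uM H3(1-25) + 70uM acetyl-CoA → read fluorescence 0 and 20 min. Primary qHTS; fluorescent artifacts likely.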
PTHR1 agonist: agonists of human PTHR1 parathyroid hormone receptor | AID 743266 | Potency, µM (series often up to 115 µM), for inactives: top-dose activation, actives largely listed as activators | Q03431 | HEK293 GP2 PTHR1 cells, GloSensor cAMP luminescence, 1 h | 0.075% of 410,000 active; note: nearly all actives have a fitted effect of over 55% in size
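HEK-293-derived GP2 cells expressing PTHR1 and a GloSensor cAMP reporter, 3,000/well, plated overnight, given luciferin plus IBMX (each 0.5 mM as added) for 1 h at 37 °C, then compound for 1 h at 37 °C. Luminescence was read after 15 min at room temperature.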
RGS4 inhibitor: inhibitors of human regulator of G protein signaling 4; Potency, µM (series often up to 114 µM), without a hit: at the top dose activity change, negative = inhibition, usual class: inhibitors; P49798; 0.039% of 390,000 active; Transcreener GDP fluorescence polarization, RGS4-accelerated GTP hydrolysis; AID 504845; note: % is set by controls: 0 for no effect and ±100 for the full control effect; nearly all actives have a fitted effect of over 75% in size
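MLSMR compounds (23 nl, pin-transferred) preincubated 10 min at room temperature with a 500nM (2x) first reagent, then RGS4 at 900nM (2x) plus Transcreener GDP mix added; fluorescence polarization (620/688 nm) read before and after 90 min at 30 °C.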
GLP1R inv ag: inverse agonists of human GLP-1 receptor; HEK293 GLP-1R CRE-luciferase, luminescence, 24 h; GLP-1R form is constitutively active; Potency, µM (doses to about 38.3 µM), for inactives: at the highest dose activity change, negative = inhibition, actives largely listed as inhibitors; 1.6% of 410,000 active; note: % is set by controls: 0 for no effect and ±100 for the full control effect; nearly all actives have a fitted effect of over 55% in size
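Using stably transfected HEK293 (constitutively active GLP-1R, cAMP-luciferase reporter), compounds were incubated 24 hr and luciferase measured by luminescence.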
GLP-1R agonist: activates the human GLP-1 receptor | AID 624172 | HEK293 GLP-1R CRE-luciferase, luminescence, 4-6 h; cells express a hypersensitive GLP-1R form | Potency, µM (titrated, usually from 45.6 µM), for the others: at the highest dose activation, hits mostly activators | P43220 | 0.007% of 380,000 active; note: % of control where 0% means no effect
An asterisk follows results filed as active; i = inactive; ? = inconclusive; · = not tested or not shown; [ ] = another dose, or the depositor's remark. Calls come from the whole dose curve; as a rule, active = well fitted curve in the direction sought with a large enough effect; inconclusive = small, poorly fitted or top-dose-only effect, or another doubt; inactive = no such curve, though single readings can be large; an effect the other way counts as inactive or inconclusive. Potency is the fitted concentration of half-maximal effect.

SMILES	GLP1R cytotox	GCN5L2 inh	PTHR1 agonist	RGS4 inhibitor	GLP1R inv ag	GLP-1R agonist
COc1cc(SC)ccc1C(=O)Nc1ccc(OCC(=O)N2CCOCC2)cc1	9%	-6%	-59%	-2%	-23%	5%
CCOC(=O)C1(CC2CCCCO2)CCN(Cc2nccn2-c2cccc(C)c2)CC1 (stereo not given)	-29%	-3%	i	-1%	10µM*	17%
Cc1cc(C)cc(OCC(=O)NNC(=O)c2ccccn2)c1	?	2%	i	-17%	13µM*	-1%
CCOC(=O)c1cnc(-n2nc(C)cc2C)nc1Nc1ccc(OC)cc1	?	-3%	i	4%	-6%	-4%
CCCCNc1c(-c2ccc(SC3CCCCC3)c(OC)c2)nc2ccc(C)cn12	0%	?	-51%	-12%	8.9µM*	-3%
Cc1ccc(CCNC(=O)c2sc3ncccc3c2-n2c(C)ccc2C)cc1	-5%	-5%	-33%	-11%	11µM*	·
COc1c(C(O)CC(C)C)ccc2c1C(=O)OCc1cc(C)cc(O)c1O2 (stereo not given)	-1%	-1%	-47%	-5%	11µM*	-5%
NC(=O)C1CCN(C(=O)CC(c2ccccc2)c2ccccc2)CC1	1%	32µM*	i	0%	10%	-3%
CCN1C/C(=C/c2cccs2)c2nc3ccccc3c(C(=O)O)c2C1	-8%	-9%	-10%	-25%	7%	-2%
CC1C(=O)N(Cc2cn(Cc3ccco3)nn2)CCS(=O)(=O)N1Cc1ccc(-c2ccc(Cl)cc2)cc1 (stereo not given)	-20%	·	-45%	·	11µM*	-2%
CCCCN(C(=O)c1ccc2c(c1)OCO2)c1ccccc1	5%	-1%	0%	-15%	10µM*	12%
CCOc1ccc(C(=O)NCC(c2cccs2)S(=O)(=O)c2ccccc2)cc1 (stereo not given)	2%	4%	i	-8%	?	·
CCCNC(=O)CNC(=O)c1ccc(C#N)cc1	-12%	-1%	-3%	13%	-9%	-2%
CCc1nc2c(OCC(=O)C(C)(C)C)cccn2c1N(C)C(=O)CC(C)C	-11%	·	-19%	·	-6%	-4%
CCC1CN(C(=O)NCc2cccc(OC)c2)c2ccccc2O1 (stereo not given)	21%	-8%	i	14%	?	1%
O=C(c1ccc(S(=O)(=O)Cc2ccccc2Cl)c([N+](=O)[O-])c1)N1CCN(c2ccccn2)CC1	-4%	-10%	-39%	-19%	10µM*	-1%
CCCC1=Nc2cc(C(=O)NCCOC)ccc2Sc2ccccc21	?	-4%	-22%	26%	2.2µM*	·
CCCC(c1nnnn1Cc1ccccc1)N1CCN(c2ccccc2OC)CC1 (stereo not given)	-19%	-1%	25%[57.5 µM]	-18%	?	5%
COc1ccccc1N1CCN(C(=O)c2ccc3c(c2)CCN3S(=O)(=O)c2ccccc2)CC1	-9%	-10%	-27%	-22%	7.9µM*	5%
CC(C)CNC(=O)N1[C@H](c2cccs2)[C@@H](C)C(=O)[C@@H](C)[C@@H]1c1cccs1	-10%	-1%	i	27%	-50%	·
O=c1c2ccccc2nc(SCc2ccccc2)n1Cc1ccco1	18%	-11%	-3%[57.5 µM]	-17%	11µM*	9%
CCc1ccccc1NC(=O)Nc1cccn(Cc2ccccc2F)c1=O	-6%	-4%	-24%	-12%	10µM*	9%
COc1ccc(CC(=O)Nc2ccc3nc(Nc4ccc(OC)cc4)cc(C)c3c2)cc1	-6%	-12%	-4%	-27%	-23%	-4%
O=C(CC1(O)C(=O)Nc2ccc(Br)cc21)c1ccccc1 (stereo not given)	-10%	·	-3%	·	-11%	1%
